# Source: publication PMC4336329 (PLoS ONE, 2015)
# The whole screen tested about 310,000 compounds, of which about 14,000 (4.5%) showed an effect of 50% or more. The effect is printed as a negative number. The sample as a whole holds a higher share of strong results than the screen did.
# Target: human ether-à-go-go-related gene (hERG) potassium channel (human, UniProt Q12809)
# Experiment: primary screen, population patch clamp on CHO cells stably expressing hERG; higher = less effect of the substance
# 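Note: peak tail current of the secondary pulse compared with the same well before compound.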
# human ether-à-go-go-related gene (hERG) potassium channel, sequence (Q12809 whole entry, looked up): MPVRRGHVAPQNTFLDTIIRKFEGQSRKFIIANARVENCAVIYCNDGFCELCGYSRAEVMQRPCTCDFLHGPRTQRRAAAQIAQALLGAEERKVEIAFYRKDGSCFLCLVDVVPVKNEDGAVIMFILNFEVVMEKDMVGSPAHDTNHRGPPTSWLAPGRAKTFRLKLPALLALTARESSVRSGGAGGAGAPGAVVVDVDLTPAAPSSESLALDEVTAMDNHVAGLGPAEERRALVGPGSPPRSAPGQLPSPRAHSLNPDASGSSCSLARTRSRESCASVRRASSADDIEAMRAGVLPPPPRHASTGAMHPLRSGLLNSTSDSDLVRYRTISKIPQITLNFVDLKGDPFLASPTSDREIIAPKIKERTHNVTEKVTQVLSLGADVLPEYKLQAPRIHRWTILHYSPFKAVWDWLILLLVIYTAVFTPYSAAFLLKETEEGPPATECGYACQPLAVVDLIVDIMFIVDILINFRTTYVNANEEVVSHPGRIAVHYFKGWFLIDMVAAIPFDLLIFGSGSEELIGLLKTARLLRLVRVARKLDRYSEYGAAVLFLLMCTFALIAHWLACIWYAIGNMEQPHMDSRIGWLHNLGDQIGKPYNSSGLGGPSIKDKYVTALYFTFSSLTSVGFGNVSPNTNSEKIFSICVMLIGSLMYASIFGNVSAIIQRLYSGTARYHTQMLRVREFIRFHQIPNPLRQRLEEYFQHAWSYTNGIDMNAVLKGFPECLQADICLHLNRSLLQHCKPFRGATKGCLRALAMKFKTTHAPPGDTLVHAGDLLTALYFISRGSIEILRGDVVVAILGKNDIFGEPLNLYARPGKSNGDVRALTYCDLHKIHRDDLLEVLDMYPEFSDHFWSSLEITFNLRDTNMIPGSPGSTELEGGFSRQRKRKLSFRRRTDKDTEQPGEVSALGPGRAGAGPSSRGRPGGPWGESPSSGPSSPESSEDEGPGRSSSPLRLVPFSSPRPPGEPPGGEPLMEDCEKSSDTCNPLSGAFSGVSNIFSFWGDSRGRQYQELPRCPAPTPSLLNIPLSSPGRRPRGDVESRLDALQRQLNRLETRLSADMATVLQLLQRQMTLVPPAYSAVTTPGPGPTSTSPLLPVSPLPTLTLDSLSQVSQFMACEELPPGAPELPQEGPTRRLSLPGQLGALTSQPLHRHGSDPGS
row,Compound,"hERG current change (%, negative = inhibition) at 10uM [%]"
1,COC(=O)[C@]1(CC(C)C)N[C@H](c2ccc(-c3ccc(F)cc3)cc2)[C@@H]2C(=O)N(C)C(=O)[C@@H]21.O=C(O)C(F)(F)F,-15.7
2,COCCSc1ccccc1C(=O)Nc1ccccc1C(C)C,3.89
3,O=C(NCC1CCCO1)c1cccc(Oc2ccc([N+](=O)[O-])cc2Cl)c1 (stereo not shown),-72.6
4,CSCC[C@H](NC(=O)COc1ccc(Cl)cc1Cl)c1nc2ccccc2[nH]1,14.7
5,CCOc1ccc(S(=O)(=O)N2CCN(S(=O)(=O)c3ccc(C(C)=O)cc3)CC2)cc1,0.493
6,O=C(C1=C[C@H](c2ccc(C(F)(F)F)cc2)C[C@H](OCCCCO)O1)N1CCN(Cc2ccc3c(c2)OCO3)CC1,-44.1
7,O=C(CSc1nc2nn(-c3ccccc3)c(=O)c-2c2n1CCCCC2)Nc1ccc(F)cc1F,-63.2
8,NC(=O)C[n+]1cccc(C(N)=O)c1.[Cl-],12.8
9,O=C(O)c1cc(NC(=O)c2cccc(F)c2)cc(NC(=O)c2cccc(F)c2)c1,15.4
10,N=c1c2c3c(sc2nc2n1CCCCC2)CCCCC3,-53
11,CN1CCc2nc(SCc3cccc(Br)c3)c(C#N)cc2C1,-11.7
12,CCOC(=O)C1(CCc2ccccc2)CCN(C(=O)CCc2cnccn2)CC1,-66.5
13,COc1ccc(NC(=O)NCCN2CCN(c3cc(OC)ccc3OC)CC2)cc1,-2.75
14,Cn1c(=O)[nH]c(=O)c2c1ncn2CCCc1ccccc1,1.26
15,Cc1ccc(C(=O)NCCC(=O)NCc2ccco2)cc1,9.59
16,Br.Cc1ccc(C(=O)Cn2c(=N)n(N)c3ccccc32)cc1,-14.7
17,Cc1ccc(O)c(N=NC2=C(O)CC(C)(C)CC2=O)c1,3.16
18,CCn1cc(CN2CCN(Cc3ccsc3)C(CCO)C2)cn1 (stereo not shown),-3.26
19,COc1ccccc1NC(=O)c1ccc(Br)c(S(=O)(=O)N2CCCC2)c1,-2.36
20,COc1ccc(C(=O)N/C(=C\c2ccco2)C(=O)NCc2cccnc2)cc1,-66.7
21,COc1ccccc1CSc1ncc(-c2ccc([N+](=O)[O-])cc2)[nH]1,-13.8
22,Cl.N=c1n(CCN2CCCC2)c2ccccc2n1CC(O)c1ccc(Cl)c(Cl)c1 (stereo not shown),-91.4

row,Compound,"hERG current change (%, negative = inhibition) at 10uM [%]"
1,Cc1ccc(C)c(NC2=NCCCS2)c1,1.48
2,COC(CNC(=O)c1ccc2c(c1)ncn2C1CCCCCC1)OC,4.09
3,Cc1cc(C)c(S(=O)(=O)c2ccccc2)c(N(C)C)n1,4.06
4,CC[n+]1c(/C=C2\C=C(C)CC(C)(C)C2)sc2ccccc21.[I-],-39.7
5,COc1cccc(CCC(=O)N(C)C2CCCN(Cc3ccccc3F)C2)c1 (stereo not shown),-0.453
6,CCc1ccccc1NC(=O)CN1CCN(CC(=O)Nc2ccc(-c3ccccc3)cc2)CC1,-53.3
7,c1ccc(CN2C3=NCCN3c3ccccc32)cc1,-39.5
8,COC(=O)CC1c2cc(OC)c(OC)cc2CC(=O)c2cc(OC)c(OC)cc21 (stereo not shown),6.73
9,O=C(CSc1nnc(COc2ccc(Cl)cc2)o1)NC1CC2CCC1C2 (stereo not shown),11.5
10,Br.CCn1c(=N)n(CC(=O)c2ccc(OC)c(OC)c2)c2ccccc21,-13.7
11,O=C(Nc1cccc(-c2nc3ncccc3o2)c1)c1ccccc1,-9.36
12,CCN(CC(=O)NCc1ccncc1)S(=O)(=O)c1ccccc1,5.51
13,Cc1ccc(-n2c(C)c(C)c3c(NCCN(C)C)ncnc32)cc1,-36.3
14,CCOC(=O)C1CCN(C(=O)C2CCN(c3nnc(-n4cccc4)s3)CC2)CC1,-62.5
15,CCCC12CN3CC(C)(CN(C1)C3c1ccco1)C2=O (stereo not shown),-4.64
16,COC(=O)C1=C(C)N=C2SC(C)C(=O)N2C1c1cccs1 (stereo not shown),7.16
17,CCOC(=O)Cc1cc(=O)n2[nH]c(-c3ccccc3)c(-c3ccccc3)c2n1,-18
18,Cc1ccnn1CCC(=O)N1CCCC(N2CCN(c3cccc(Cl)c3)CC2)C1 (stereo not shown),-30.3
19,Cc1cccc(CCN2C(N(C)C)=NC[C@@H]2C)c1,-7.74
20,COc1ccc(N2CCN(C(=O)CSc3nc4ccccc4c(=O)[nH]3)CC2)cc1,-10.7
21,COc1ccccc1NC(=S)N1CCN(Cc2ccc3c(c2)OCO3)CC1,-1.31
